Outcome and Potency data for 26 compounds are collected here from PubChem BioAssay (NCATS).

Results filed as inconclusive are left out. Entries that show only a call come without a potency. Activity calls are given as the source filed them. Unless noted, calls follow the shape of the dose curve; as a rule, active = well fitted curve in the direction sought with a large enough effect; inconclusive = small, poorly fitted or top-dose-only effect, or another doubt; inactive = no such curve, though single readings can be large; an effect the other way counts as inactive or inconclusive.

The target in test [1] is Mitogen-activated protein kinase 10 (Mus musculus) (UniProt Q61831). The experiment in a line: JNK3 AlphaScreen Assay (AID 530; active = well fitted curve in either direction with a large enough effect, not every such curve was filed as active;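 also: kinase came from lysate of stimulated human HepG2 cells; signal reports phosphorylation of biotinylated GST-cJun 1-79 at Ser73 with 10 µM ATP; series mostly up to about 57 µM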). The gist of the method: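 Room-temperature AlphaScreen kinase assay; pre-activated HepG2 lysate as JNK3 source, biotin-GST-cJun(1-79) substrate, 10 uM ATP, compound 15 min preincubation.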
Test [2] concerns the target Cytochrome P450 3A4 (Homo sapiens) (UniProt P08684). Description: qHTS Assay for Inhibitors and Substrates of Cytochrome P450 3A4 (AID 884). Also: nearly all actives have a fitted effect of over 50% in size. Also: potency is read from the fitted curve at half-maximal effect. An outline of the steps: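 20 nM human CYP3A4 with 25 uM Luciferin-PPXE (at KM) in 200 mM KPO4, preincubated 10 min with compound; NADPH regeneration started a 60 min RT reaction. Luciferin detected by luminescence, normalized to 57 uM ketoconazole as full inhibition.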

Test [3] shares this target. Description: qHTS Assay for Activators of Cytochrome P450 3A4 (AID 885). Also: nearly all actives have a fitted effect of over 65% in size. An outline of the steps:
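Steps: enzyme/substrate mix dispensed; compound added, 10 min RT; NADPH regeneration solution added, 60 min RT; luciferin detection buffer stops reaction; 20 min later luminescence measured.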

Cytochrome P450 3A4 (Homo sapiens), sequence (P08684 whole entry, looked up): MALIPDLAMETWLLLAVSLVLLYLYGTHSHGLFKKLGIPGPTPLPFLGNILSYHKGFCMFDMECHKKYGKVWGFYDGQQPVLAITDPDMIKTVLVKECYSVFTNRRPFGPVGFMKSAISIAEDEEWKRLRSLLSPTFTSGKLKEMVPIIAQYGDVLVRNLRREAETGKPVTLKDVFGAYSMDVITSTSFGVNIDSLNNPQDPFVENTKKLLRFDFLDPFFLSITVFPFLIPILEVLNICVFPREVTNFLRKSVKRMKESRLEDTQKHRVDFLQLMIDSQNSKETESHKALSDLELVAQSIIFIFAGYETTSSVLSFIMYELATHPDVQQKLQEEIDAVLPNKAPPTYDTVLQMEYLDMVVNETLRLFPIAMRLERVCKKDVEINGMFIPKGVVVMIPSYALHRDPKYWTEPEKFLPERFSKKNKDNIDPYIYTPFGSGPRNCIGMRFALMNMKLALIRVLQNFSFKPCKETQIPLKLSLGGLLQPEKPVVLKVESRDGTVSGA

As to `COC(=O)CNC(=O)C1(C)C=CCN1C(=O)c1ccccc1` (centres undefined), the compound was classed as inactive in test [1]. Further, in test [2], the Potency was 39.8 µM (active). Also, the Potency entry in test [3] was “inactive”.

As for `CCCCCCN(C(=O)CCCCCN1C(=O)NC(c2ccc(C(F)(F)F)cc2)C(C(=O)OCc2ccccc2)=C1C)C(C(=O)NCCCC)c1ccc(OCC(=O)OC)c(C(=O)OC)c1` (centres undefined), the outcome in test [1] was inactive. The Potency in test [2] was 3.98 µM (active). Also, the Potency entry in test [3] is “inactive”.

Consider `CCCCCCN(C(=O)CCCCCN1C(=O)NC(c2ccc(-c3ccccc3)cc2)C(C(=O)OCc2ccccc2)=C1C)C(C(=O)NCCCC)c1ccc(-c2ccccc2)cc1` (centres undefined), for which the result in test [1] was inactive. Also, the Potency entry in test [2] is “inactive”.

With `CCCCNC(=O)C(c1ccc(OCC(=O)OC)c(C(=O)OC)c1)N(CCc1ccccn1)C(=O)CCCCCN1C(=O)NC(c2ccc(-c3ccccc3)cc2)C(C(=O)OCc2ccccc2)=C1C` (centres undefined), the outcome in test [1] was inactive. The Potency in test [2] is 7.94 µM (active). For the same compound, the Potency entry in test [3] is “inactive”.

In the case of `CCCCCCN(C(=O)CCCCCN1C(=O)NC(c2ccc(-c3ccccc3)cc2)C(C(=O)OCc2ccccc2)=C1C)C(C(=O)NCCCC)c1ccc(O)c(C(=O)OC)c1` (centres undefined), the call in test [1] was inactive. Moreover, the Potency in test [2] is 10 µM (active). Moreover, in test [3], the Potency entry is “inactive”.

As for `COC(=O)c1ccc(C(NC(=O)OCc2ccccc2)/C(C)=C/[C@@H](C)C(=O)NC2CCCCC2)cc1` (some centres undefined), the compound was called inactive in test [1]. In addition, in test [2], the Potency is 2 µM (active). Further, the Potency result in test [3] was “inactive”.

As for `CNC(=O)C1(C)C=CCN1C(=O)OC` (centres undefined), the compound was classed as inactive in test [1]. Further, in test [2], the Potency entry is “inactive”.

For `CCCCCCN(C(=O)CCCCCN1C(=O)NC(c2ccc(-c3ccccc3)cc2)C(C(=O)OCc2ccccc2)=C1C)C(C(=O)NCCCC)c1ccc(O)cc1` (centres undefined), the compound was called inactive in test [1]. Further, the Potency in test [2] was 10 µM (active). Besides, the Potency result in test [3] is “inactive”.

For `COC(=O)c1ccc(C(NC(=O)OCc2ccccc2)/C(=C/[C@@H](C)C(=O)NCc2ccc(-c3ccccc3)cc2)c2cccnc2)cc1` (some centres undefined), in test [1], the compound was called inactive. For the same compound, in test [2], the Potency is 0.794 µM (active). In addition, the Potency entry in test [3] was “inactive”.

For `CNC(=O)[C@@]1(C)C=C[C@@H](Cc2ccccc2)N1C(C)=O`, in test [1], the call was inactive. For the same compound, the Potency result in test [2] is “inactive”.

For the compound `COC(=O)N1[C@H](C)C=C[C@]1(Cc1ccccc1)C(=O)O`, the outcome in test [1] was inactive. For the same compound, in test [2], the Potency result was “inactive”.

On to `COC(=O)c1ccc(C(/C=C/[C@@H](C)C(=O)NCc2ccccc2)NC(=O)OCc2ccccc2)cc1` (some centres undefined), for which, in test [1], the call was inactive. The Potency in test [2] was 5.01 µM (active). Moreover, the Potency result in test [3] was “inactive”.

With `COC(=O)c1ccc(C(NC(=O)OCc2ccccc2)/C(=C/[C@@H](C)C(=O)NC2CCCCC2)c2cccnc2)cc1` (some centres undefined), the call in test [1] was inactive. Moreover, the Potency in test [2] is 1.26 µM (active). Also, in test [3], the Potency result was “inactive”.

`COC(=O)c1ccc(C(NC(=O)OCc2ccccc2)/C(F)=C/[C@@H](C)C(=O)NCc2ccc(-c3ccccc3)cc2)cc1` (some centres undefined): the call in test [1] was inactive. The Potency in test [2] was 3.98 µM (active).

In the case of `COC(=O)c1ccc(C(NC(=O)OCc2ccccc2)/C(F)=C/[C@@H](C)C(=O)N(C)Cc2cccnc2)cc1` (some centres undefined), the compound was called inactive in test [1]. Moreover, the Potency in test [2] is 2 µM (active). Besides, the Potency result in test [3] was “inactive”.

Consider `COC(=O)c1ccc(C(NC(=O)OCc2ccccc2)/C(=C/[C@@H](C)C(=O)N(C)Cc2ccccc2)c2cccnc2)cc1` (some centres undefined), for which the compound was called inactive in test [1]. Further, the Potency in test [2] was 2 µM (active). The Potency entry in test [3] is “inactive”.

Consider `COC(=O)c1ccc(C(NC(=O)OCc2ccccc2)/C(C)=C/[C@@H](C)C(=O)NCCN2CCOCC2)cc1` (some centres undefined), for which, in test [1], the compound was called inactive. Further, the Potency in test [2] is 3.16 µM (active). The Potency result in test [3] was “inactive”.

With `CC(=O)N1CC=CC1(CC(C)C)C(=O)O` (centres undefined), in test [1], the compound was classed as inactive. In test [2], the Potency result is “inactive”.

As for `COC(=O)c1ccc(C(NC(=O)OCc2ccccc2)/C(=C/[C@@H](C)C(=O)NCc2cc(F)cc(F)c2)c2cccnc2)cc1` (some centres undefined), in test [1], the compound was classed as inactive. Moreover, the Potency in test [2] was 1.58 µM (active). For the same compound, the Potency result in test [3] was “inactive”.

On to `COC(=O)c1ccc(C(NC(=O)OCc2ccccc2)/C(=C/[C@@H](C)C(=O)NCc2ccncc2)c2cccnc2)cc1` (some centres undefined), for which, in test [1], the outcome was inactive. Besides, the Potency in test [2] is 1.26 µM (active). Also, the Potency result in test [3] was “inactive”.

Take `COC(=O)c1ccc(C(NC(=O)OCc2ccccc2)/C(F)=C/[C@@H](C)C(=O)NCCc2c[nH]c3ccc(OC)cc23)cc1` (some centres undefined): in test [1], the compound was called inactive. Besides, the Potency in test [2] was 1.26 µM (active). Also, in test [3], the Potency entry was “inactive”.

As for `CNC(=O)[C@@]1(Cc2ccccc2)C=C[C@@H](C)N1C(C)=O`, the result in test [1] was inactive. The Potency result in test [2] is “inactive”.

Turning to `CNC(=O)C1(CC(C)C)C=CCN1C(=O)c1ccccc1` (centres undefined), in test [1], the compound was classed as inactive. For the same compound, the Potency entry in test [2] is “inactive”.

`C[C@]1(C(=O)NCCCNc2ncc(C(F)(F)F)cc2Cl)C=C[C@@H](Cc2ccccc2)N1C(=O)c1ccccc1`: the result in test [1] was inactive. Further, in test [2], the Potency was 3.16 µM (active). Further, the Potency entry in test [3] was “inactive”.

For the compound `COC(=O)c1ccc(C(NC(=O)OCc2ccccc2)/C(=C/[C@@H](C)C(=O)NCc2ccccc2)c2cccnc2)cc1` (some centres undefined), the outcome in test [1] was inactive. Also, the Potency in test [2] was 3.98 µM (active).

Consider `CCCCNC(=O)C(c1ccc(-c2ccccc2)cc1)N(CCN1CCOCC1)C(=O)CCCCCN1C(=O)NC(c2ccc([N+](=O)[O-])cc2)C(C(=O)OCc2ccccc2)=C1C` (centres undefined), for which the compound was called inactive in test [1]. Besides, in test [2], the Potency is 2.51 µM (active). The Potency entry in test [3] was “inactive”.
